# Screening results as filed in PubChem.
# Hits are enriched below; roughly 6.2% of the tested compounds scored in any of these assays.
# NTR1 agonist – agonists of human neurotensin receptor NTR1; NTR1-U2OS beta-arrestin-GFP spot imaging, agonist mode; 330,000 tested, 0.17% active; activation, % at 20 µM; AID 493036;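 active means activation at or above 40% of the spot to cytoplasm intensity ratio, with at least 20 cells analyzed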;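 further: 0% = DMSO without peptide and 100% = 100 nM NTR1 peptide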
# SUMO Mot1 rescue – SUMOylation pathway inhibition by Mot1-301 growth rescue | S. cerevisiae Mot1-301 growth rescue, ATP luminescence, 38.5C; percent above DMSO median, 100 means doubled | growth rescue, % at 18.8 µM | 320,000 tested, 1% active | AID 2716;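 active means every valid replicate shows activation above 250% relative to neutral control wells; inactive means the rest, any valid replicate at or below 250%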;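 further: OY570 slx delta 5 strain wells were the positive control but not used for scaling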
# GRIN3A LBD mod – modulates the human NR3A ligand-binding domain | AID 1259313 | NR3A LBD differential scanning fluorimetry, Tm shift; 0% = protein alone, 100% = glycine-bound protein | 340,000 tested, 2.5% active | Tm shift relative to glycine control, % at 25 µM;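 active means melting temperature shift of at least 10% of the positive control shift, at one fixed dose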
# Cardio protect – myocardial damage modulation in H9c2 cells; H9c2 cardiomyocytes, H2O2 injury protection, ATPLite, 2 h; protection from H2O2 cell death, % at 20 µM; 360,000 tested, 0.63% active;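 active means compounds giving at least 50% protection of heart cells from peroxide-induced death in the single-dose screen, raw or plate-pattern-corrected value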;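 further: 0% = DMSO wells with peroxide and 100% = DMSO wells without peroxide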
# AHR act – activators of human aryl hydrocarbon receptor; P35869; AHR-responsive luciferase reporter cells, luminescence; activation, % at 5 µM; 320,000 tested, 2.5% active; AID 2796; in the data active means activation above about 47%;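 further: 0% = vehicle wells and 100% = reference agonist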
# AI-2 QS mod – Vibrio harveyi AI-2 quorum sensing modulation. 300,000 tested, 0.4% active. activity change, % at 7.5 µM. AID 2094. Vibrio harveyi JMH597 AI-2 luminescence/OD600 ratio, 9 h; active compounds read low; strain lacks LuxN and CqsS sensors; 0 = neutral-control median; in the data active means activity change below about -75%, passing the limit was not always enough;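 further: luminescence divided by OD600 gain over 9 h not by final OD600 alone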
# NTR1 ag confirm – NTR1 (human) agonism, confirmed | 480 tested, 38% active | activation, % at 20 µM | NTR1-U2OS beta-arrestin-GFP translocation imaging | AID 504550 | shares compounds with NTR1 agonist;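 active means mean activation at 20 µM of at least 40%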;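 further: 0% = DMSO without peptide and 100% = 100 nM NTR1 peptide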
# The depositor's hits bear a star; · = no result given.
SMILES,NTR1 agonist,SUMO Mot1 rescue,GRIN3A LBD mod,Cardio protect,AHR act,AI-2 QS mod,NTR1 ag confirm
C=C(C)COc1ccc(-c2nc(N)ncc2-c2ccc(Cl)cc2)c(O)c1,70*,-14,20*,-8,11,9,26
O=C(O)c1ccccc1NC(=O)c1ccccc1Nc1ccccc1,4,-16,2,-5,1,15,·
O=S(=O)(c1ccc(N2CC=C(c3ccccc3)CC2)nc1)N1CCCC1,50*,45,0,2,-4,13,1
Cn1cc([N+](=O)[O-])c(C(=O)Nc2nc(-c3ccc(Cl)cc3)cs2)n1,49*,6,-4,-33,-12,45,71*
Oc1ccc(/C=N/N2CCN(C3c4ccccc4-c4ccccc43)CC2)c(O)c1,43*,4,11*,-5,18,-12,6
Cc1cccc2sc(NNC(=O)c3cc(-c4cccs4)nc4ccccc34)nc12,40*,-15,-5,4,33,20,-1
